According to the supplement of paper PMC6555819:

Key:
Test in all cases: PBM binding z-score (relative to random genomic background probes); higher = stronger binding; sequences stand for … in GC…GCGATTGACAGCGTAGAATGAAGG
[1] = system: PPARg:RXRa DBDmut IVT, anti-RXR (DBD mutation: RXRa K156A/R161A, NR concentration 270 nM, RXRa partner concentration 90 nM)
In short: (§1)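 Binding z-scores were set against random background probes. The data came from custom Agilent 4×180K protein-binding microarrays carrying double-stranded probes with 34-nt variable regions, incubated 1 h with ligand-free nuclear receptor dimers. Partner-specific antibodies detected binding, and scanned fluorescence was regression-normalized.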

[2] = system: PPARg:RXRa IVT, anti-PPARg (NR concentration 270 nM, RXRa partner concentration 90 nM)
In short: as §1

[3] = system: PPARg DBDmut:RXRa IVT, anti-PPARg (DBD mutation: PPARg1 K132A/R137A, NR concentration 270 nM, RXRa partner concentration 90 nM)
In short: as §1

[4] = system: PPARg DBDmut IVT, anti-PPARg (DBD mutation: PPARg1 K132A/R137A, NR concentration 270 nM)
In short: as §1

[5] = system: PPARg homodimer (NR concentration 180 nM)
In short: as §1

[6] = system: PXR:RXRa (NR concentration 270 nM, RXRa partner concentration 90 nM)
In short: as §1

[7] = system: PXR homodimer (NR concentration 270 nM)
In short: as §1

[8] = system: RARa:RXR (NR concentration 270 nM, RXRa partner concentration 90 nM)
In short: as §1

[9] = system: RARa homodimer (NR concentration 270 nM)
In short: as §1

[10] = system: RARb:RXRa (NR concentration 270 nM, RXRa partner concentration 90 nM)
In short: as §1

| Sequence | PBM binding z-score [1] | PBM binding z-score [2] | PBM binding z-score [3] | PBM binding z-score [4] | PBM binding z-score [5] | PBM binding z-score [6] | PBM binding z-score [7] | PBM binding z-score [8] | PBM binding z-score [9] | PBM binding z-score [10] |
| --- | --- | --- | --- | --- | --- | --- | --- | --- | --- | --- |
| ATCGAAAGGTCGTGGGGTGAGTATACAGAAAGGC | 1.35 | 2.93 | 1.62 | 1.78 | 2.39 | 4.24 | 1.2 | 4.98 | 2.03 | 4.47 |
| CCTCCTGGGCCACGAAAGGTCATTGATTCAGTGA | 0.578 | 2.2 | -0.811 | -1.6 | 1.96 | 5.33 | 0.829 | 4.92 | 0.516 | 3.97 |
| CCTAGTTGGTCAAAGTCACACACGCTATAGGTAC | 1.7 | 1.52 | 0.647 | 0.822 | 1.59 | 0.0775 | 0.736 | 0.303 | 1.44 | 1.42 |
| CTAACGAGGGCATGAGTTGATAGCAAATGCCGAT | 3.84 | 2.56 | 0.128 | 0.129 | 0.262 | 0.639 | 0.123 | 0.588 | 0.359 | 2.01 |
| CCTAGCAGGCCAGGGTCACTCTAGCATTTCGCTT | 0.274 | 0.7 | -1.19 | -1.73 | 0.937 | 2.39 | -0.295 | 3.03 | -0.305 | 2.52 |
| CCTAGTAGGTCAAGGTCACACACGCTATAGGTAC | 8.26 | 7.96 | 1.56 | 0.61 | 3.98 | 4.96 | 1.81 | 5.14 | 2.09 | 5.1 |
| TGTCAAAGTTCAAAGGTAACGTGAGTATCCACAC | 0.486 | 4.72 | 1.71 | 2.12 | 3.33 | 5.78 | 3.67 | 6.92 | 0.948 | 5.15 |
| GCATATAGGTAATACAAGGTGATAGTCCGATTGT | 4.05 | 2.84 | 1.05 | 1.46 | 0.142 | 0.0575 | -0.157 | 0.688 | 0.359 | -0.103 |
| TCTTGTAGTTCAACAGGAGGTTAAGAAAGATCGA | 1.24 | 0.804 | 0.436 | -0.0772 | 1.16 | 3 | 0.574 | 2.75 | 0.938 | 2.56 |
| CAAACTAGGTCCAGAGGTCAAAGTCCGCTTCCCG | 2.96 | 3.98 | 0.89 | 0.535 | 3.29 | 5.47 | 2.58 | 5.5 | 0.452 | 4.11 |
| CCGAGTAGGTTATTGGGCATTCAGGCAACGGTGA | 3.85 | 2.72 | -1.32 | -0.589 | 0.636 | -0.415 | -0.545 | -0.107 | -0.0218 | 0.472 |
| CGAACTAGGTCATTGACACGACAGTGAATAGTAA | 7.93 | 8.44 | 3.78 | 3.06 | 2.25 | 1.33 | 0.767 | 2.2 | 0.177 | 3.52 |
| TCGAGTAGGTTAGGGTCATTCAGAATGGCGTCGA | 2.47 | 2.77 | -0.28 | 0.496 | 2.22 | 4.55 | 2.03 | 5.08 | 0.43 | 3.08 |
| ACTCGGAGGACTAAGGTCAGAGCTACGCCAGTGA | -0.123 | 0.778 | -0.0206 | -0.832 | 1.27 | 1.8 | 0.241 | 2.92 | -0.326 | 2.88 |
| CGTCCATGGTCAAGGTCAGTGAAAGAGACTCGAA | 0.484 | 1.54 | -0.688 | -0.778 | 1.17 | 1.78 | 0.42 | 2.23 | 0.236 | 3.59 |
| CGAACTAGGTCAGTGACAGGACAGTGAATAGTAA | 7.42 | 7.6 | 2.57 | 0.828 | 0.785 | 0.605 | 0.0765 | 1.03 | 0.459 | 3.11 |
| TCGAGTTGGTTACCAATGGGGCATTCAGCTTTCT | 0.424 | -0.405 | -1.9 | -0.375 | -1.66 | -0.425 | -0.63 | -0.69 | -1.31 | -0.219 |
| GCAATTAGTTGAAAGGGCAACCGAATGATTCTCG | 0.317 | 1.39 | 0.151 | 0.483 | 0.967 | 0.692 | 0.161 | 1.46 | 1.18 | 2.15 |
| ACAAACAGGTGATGAAGGTAACTCAGGCTATCAT | 1.05 | 1.01 | 0.711 | 0.584 | 0.773 | 0.14 | 0.394 | 0.713 | 0.803 | 0.582 |

| Sequence | PBM binding z-score [1] | PBM binding z-score [2] | PBM binding z-score [3] | PBM binding z-score [4] | PBM binding z-score [5] | PBM binding z-score [6] | PBM binding z-score [7] | PBM binding z-score [8] | PBM binding z-score [9] | PBM binding z-score [10] |
| --- | --- | --- | --- | --- | --- | --- | --- | --- | --- | --- |
| AATACAGAGTCACTAGGCCAGAGTAGGTACGAAT | 0.648 | 1.74 | 1.31 | 0.135 | 0.238 | -0.343 | -0.0346 | -0.415 | 0.249 | 0.141 |
| CGTGCAAGGTCAAAGGTCAGTGAAGAGATGACGG | 4.05 | 5.94 | 1.68 | 0.658 | 4.64 | 7.09 | 1.48 | 8.94 | 1.9 | 5.91 |
| TCTGATAGGTCAGTTGGTCAGCTAACGAGCTGCC | 2.34 | 2.26 | -0.134 | 1.25 | 1.43 | 0.816 | -0.173 | 1.01 | -0.0552 | 3.63 |
| CCTAACAGGCCAATCTGGGTCACTCAAGGCTTGA | 4.43 | 5.18 | 0.79 | -0.8 | 1.16 | 1.3 | 0.00111 | 1.43 | 0.117 | 1.77 |
| CGTCCAAGTTCAAGGTCAGTGAAAGAGACTCGAA | 0.857 | 1.87 | 0.331 | -0.271 | 4.01 | 4.56 | 3.81 | 3.81 | 2.09 | 4.49 |
| TCTCGGAGGACACTAAGGTCAGAGCTTTCCAGAG | 1.61 | 1.22 | -0.543 | -1.32 | 1.72 | 3.24 | 6.61 | 2.71 | -0.0898 | 3.32 |
| CCGACTGGGGCATAAGTTTACCATAAGCCAGCCC | 3.09 | 2.55 | -0.897 | -1.31 | 0.107 | -0.336 | -0.547 | -0.262 | -0.566 | 0.68 |
| TCATATTGGTAAACAGGTGAAAGTCCGTAAGTTA | 2.2 | 1.5 | 0.411 | 1.32 | 1.25 | 1.03 | 0.511 | 1.35 | 1.38 | 0.73 |
| CCTTACGGGTCACAAGGTTATAGCACGACGAGCG | 3.76 | 4.65 | 0.482 | 0.244 | 2.41 | 3.87 | 0.686 | 4.98 | 1.2 | 4.15 |
| TCGAGTAGGTTACCAATGGGGCAGTCAGCTTTCT | 3.11 | 2.43 | -0.721 | -1.01 | -0.432 | -0.103 | -1.34 | 0.0626 | -1.21 | 0.908 |
| ACTAACGGGTCAACGAGGTTATAGCACGCGTATA | 1.94 | 3.19 | 1.38 | 1.31 | 2.63 | 4.96 | 2.39 | 5.01 | 0.559 | 3.91 |
| ATCTCTAGGTAAAAAGTTCAGTGAAAGAGAGGAC | 1.79 | 2.04 | 1.14 | 0.995 | 1.73 | 1.56 | 1.46 | 1.33 | 1.65 | 2.38 |
| CGAACTAGGTTATTGACAGGACAGTGAATAGTAA | 5.85 | 5.11 | 0.805 | 0.514 | 0.855 | 0.198 | 0.237 | 0.554 | 0.372 | 0.837 |
| CCTTACGGGTCACTACAGGTTATAGCATCGGAGT | 2.72 | 3.21 | 0.858 | 0.751 | 1.99 | 4.52 | 0.327 | 4.47 | 1.02 | 3.91 |
| GCTAGCTGGCCATTTGGGTCACTCAATGACGGGC | 0.293 | 1.17 | -0.756 | -0.983 | -0.342 | -0.0667 | -0.751 | 0.365 | -1.31 | 0.859 |
| CGAACTAGGTCATTAACAGGACAGTGAATAGTAA | 8.02 | 7.96 | 3.04 | 1.69 | 2.06 | 1.28 | 0.557 | 1.97 | 0.792 | 3.27 |
| ACTTATGGGTCAACGAGGTTATAGCACGCGTATA | 6.33 | 5.8 | 1.52 | 2.09 | 2.41 | 4.34 | 1.69 | 4.3 | 1.76 | 3.89 |
| TTACCAAGGTGAAAAGTCGTTGATGCACGCCTTG | 1.72 | 2.64 | 0.0551 | 0.367 | 0.274 | 0.136 | -0.523 | 0.987 | -0.563 | 1.06 |
| GTACCTAGGTGAATAGGTCGTTGATGAGTAGGCG | 2.96 | 3.55 | -0.531 | -0.303 | 0.221 | 0.327 | -0.195 | 1.03 | 0.134 | 1.15 |
